FAS TE block – FAS thioesterase domain inhibitors, primary screen, biochemical, fluorescence intensity, uHTS; actives 0.67% (n = 360,000); inhibition, % at 15 µM; recombinant FAS-TE, OMFH fluorogenic substrate, fluorescence endpoint; Fatty acid synthase (Homo sapiens), P49327; AID 602261, 2012;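 active means compounds whose normalised, plate-corrected inhibition of enzyme fluorescence in the single-dose primary screen is 50% or more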;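 further: 0% = DMSO with enzyme and 100% = substrate without enzyme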
ADAM17 inh – ADAM17 inhibitors, primary screen, biochemical, QFRET; Disintegrin and metalloproteinase domain-containing protein 17 (Homo sapiens), P78536; recombinant ADAM17, EDANS/DABCYL FRET peptide cleavage; inhibition, % at 6.95 µM; actives 0.83% (n = 370,000); AID 720648, 2013;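 active means inhibition above the mean of compounds lying between control limits plus 3 SD, set per campaign, cut at about 8.5% in these data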;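 further: 0% = DMSO-only wells as the low control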
ADAM10 inh – human ADAM10 inhibitors, primary screen, biochemical, QFRET, HTS; recombinant ADAM10, EDANS/DABCYL FRET peptide cleavage, 3 h; inhibition, % at 7 µM; actives 0.62% (n = 370,000); AID 720582, 2013;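 active means inhibition above a per-campaign cutoff equal to the mean of compounds falling between control-based bounds plus 3 SD, cut at about 20% in these data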;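 further: 0% = DMSO wells while the 100% control is not disclosed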
Target sequence (O14672 214-748 limits assumed): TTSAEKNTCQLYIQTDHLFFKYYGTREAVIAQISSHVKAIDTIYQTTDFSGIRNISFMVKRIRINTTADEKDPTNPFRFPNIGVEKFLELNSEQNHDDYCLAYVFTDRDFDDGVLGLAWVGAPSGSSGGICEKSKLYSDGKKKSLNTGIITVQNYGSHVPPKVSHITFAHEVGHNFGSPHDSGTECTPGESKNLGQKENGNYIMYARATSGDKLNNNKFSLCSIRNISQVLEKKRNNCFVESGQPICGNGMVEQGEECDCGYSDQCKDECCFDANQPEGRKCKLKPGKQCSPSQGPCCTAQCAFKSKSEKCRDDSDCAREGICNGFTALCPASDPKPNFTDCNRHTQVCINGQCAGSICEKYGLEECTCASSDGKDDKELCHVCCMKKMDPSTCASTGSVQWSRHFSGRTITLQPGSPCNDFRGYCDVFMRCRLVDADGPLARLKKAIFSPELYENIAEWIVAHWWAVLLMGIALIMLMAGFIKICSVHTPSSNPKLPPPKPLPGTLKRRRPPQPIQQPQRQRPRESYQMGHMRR
GRIN3A LBD mod – binders of NR3A ligand-binding domain, primary screen, biophysical, differential scanning fluorimetry, uHTS; Glutamate receptor ionotropic, NMDA 3A (GRIN3A) ligand-binding domain; NR3A LBD differential scanning fluorimetry, Tm shift; 0% = protein alone, 100% = glycine-bound protein; Tm shift relative to glycine control, % at 25 µM; actives 2.5% (n = 340,000); AID 1259313, 2017;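 active means melting temperature shift of at least 10% of the positive control shift, at one fixed dose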
HGIII-sPLA2 inh – human group III sPLA2 inhibitors, primary screen, biochemical, QFRET, BODIPY PC-A2 liposome substrate. AID 743126, 2013. QFRET BODIPY PC-A2 liposome hydrolysis, fluorescence. actives 0.56% (n = 370,000). Group 3 secretory phospholipase A2 (Homo sapiens), Q9NZ20. inhibition, % at 12.2 µM;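 active means inhibition above mean plus 3 SD of compounds lying within the high and low control bounds, cut at about 19% in these data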;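 further: 0% = median of test compound wells and 100% = no enzyme DMSO wells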
FAS-TE conf – FAS thioesterase domain inhibitors, confirmation, biochemical, fluorescence intensity, single concentration; inhibition, % at 15 µM; actives 45% (n = 2,300); recombinant FAS-TE, OMFH fluorogenic substrate; shares compounds with FAS TE block;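 active means compounds inhibiting the enzyme by at least 50% at 15 µM in any one of the replicates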;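 further: 0% = enzyme with DMSO only and 100% = wells lacking enzyme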
* hit, by the source's call; i = inactive; / = no result given. An excerpt weighted towards active compounds, which were near 4.3% of everything screened.

SMILES	FAS TE block	ADAM17 inh	ADAM10 inh	GRIN3A LBD mod	HGIII-sPLA2 inh	FAS-TE conf
O=C(c1cc(COc2cccc(C(F)(F)F)c2)on1)N1C[C@@H]2CCC[C@H]1C2	56*	0	4	-1	-12	24*
O=C(c1ccc2c(c1)OCO2)N1CCC2(CC1)Oc1ccc(Cl)cc1C(=O)C21CC(c2ccccc2)=NO1 (configuration not stated)	54*	0	-1	-2	4	6
COC(=O)c1ccccc1NC(=S)N(Cc1ccc2c(c1)OCO2)Cc1cc2cccc(C)c2[nH]c1=O	83*	-2	1	-3	16	8
COc1ccc(C=Nn2c(-c3n[nH]c4c3CCC4)n[nH]c2=S)cc1OCc1ccccc1	/	3	-2	/	4	/
COC(=O)[C@]12C[C@H](CC(=O)NCCCCc3ccccc3)C(=O)N(Cc3ccc(Cl)cc3Cl)C1=C[C@H](C(C)C)O[C@@H]2C1CC1	/	-5	-7	/	0	/
Cc1cc(C)c(C#N)c(SCS(=O)Cc2ccc(Cl)cc2)n1 (configuration not stated)	69*	3	-3	0	-15	71*
O=C(Nc1ccc(Cl)cc1)c1csc(-c2ccccc2)n1	61*	-1	4	-6	-3	59*
CCOc1ccc(NC(=S)N2CCc3cc(OC)c(OC)cc3C2COc2ccc3c(C)cc(=O)oc3c2)cc1 (configuration not stated)	78*	-57	-198	-19	5	6
COc1ccc(C(=O)OCC(=O)Nc2ccccc2)cc1[N+](=O)[O-]	62*	1	0	-2	-3	46*
Cc1ccc(-c2nc(=O)[nH]c3ccccc23)cc1	-11	-88	-238	-1	-3	/
Cc1ccc(C)c(NC(=O)C(Sc2nc3ccc(C)cc3[nH]2)c2ccccc2)c1 (configuration not stated)	9	1	1	-3	-29	/
CCN1CCCCC(NC(=O)c2ccc(C)cc2)C1=O (configuration not stated)	/	4	1	/	3	/
C=CCN(CC=C)S(=O)(=O)c1ccc(NC(=S)NC(=O)/C=C/c2ccccc2)cc1	57*	1	14	0	0	10
C=CC(=O)NC1CCCCN(CC)C1=O (configuration not stated)	/	-7	-13	/	18	/
Cc1ccc(Cl)cc1N1CCN(S(=O)(=O)c2ccc3c(c2)oc(=O)n3C)CC1	52*	2	-2	0	-3	7
O=S1(=O)c2c(cccc2N2CCSCC2)Oc2ccccc2CN1Cc1cn(Cc2ccc(C(F)(F)F)cc2)nn1	/	8	12	/	-11	/
Cc1ccc(S(=O)(=O)Nc2ccccc2C(N)=O)cc1	-4	-31	-123	0	-9	/
Cc1cc(C)c2c(=O)n3c(nc2c1)C(Cc1ccccc1)NC(=O)c1cc2ccccc2cc1-3 (configuration not stated)	86*	-1	-2	/	-1	5
COc1cc(/C=C(\C#N)c2nc3ccccc3s2)cc([N+](=O)[O-])c1O	51*	-2	4	-2	-1	46*
CCOC(=O)Nc1cccc(C(=O)O)c1	-4	1	-1	1	-3	/
Cc1noc(C)c1S(=O)(=O)N1CCN(c2ccc([N+](=O)[O-])cc2)CC1	10	-4	-7	1	8	/
O=C(COC(=O)CCc1c[nH]c2ccccc12)Nc1cc([N+](=O)[O-])ccc1Cl	56*	-1	0	1	-91	55*
CCOc1ccc(-n2c(SCc3ccc([N+](=O)[O-])cc3)nnc2-c2ccccc2)cc1	63*	0	2	2	3	56*
CCOCCCn1c(=NC(=O)c2ccco2)c(C(=O)OCC)cc2c(=O)n3cccc(C)c3nc21	67*	i	i	1	0	2
CCOC(=O)c1cc(-c2ccccc2)sc1NC(=O)C(C)N1C(=O)c2ccccc2C1=O (configuration not stated)	57*	-5	4	-3	1	-2
SMILES	FAS TE block	ADAM17 inh	ADAM10 inh	GRIN3A LBD mod	HGIII-sPLA2 inh	FAS-TE conf
O=C(NCc1ccc2c(c1)OCO2)c1cc([N+](=O)[O-])ccc1N1CCCCC1	64*	0	7	-3	2	54*
CC(C)(C)c1ccc(C(=O)OCCNC(=O)c2c(Cl)nc3ccccn23)cc1	66*	2	5	-9	-28	75*
COc1cc(CCc2ccccc2)c(C(=O)O)c(O)c1C/C=C(/C)CCC=C(C)C	87*	2	16	10*	-45	59*
COc1ccc(C(=O)NC(CC(=O)O)c2cc([N+](=O)[O-])ccc2Cl)c(SC)c1 (configuration not stated)	50*	3	8	0	-1	64*
CC(NC(=O)COC(=O)c1cc([N+](=O)[O-])ccc1N1CCOCC1)c1ccccc1 (configuration not stated)	73*	4	1	1	3	85*
Cc1cccc(NC(=O)c2cccnc2)c1	-9	2	6	-1	7	/
CC(=NNC(=S)Nc1ccccc1Cl)c1ccccn1	2	2	1	-3	13	/
CN(C(=O)COC(=O)c1cccc(S(=O)(=O)N2CCCCC2)c1)C1CCS(=O)(=O)C1 (configuration not stated)	0	-4	-11	3	10	/
CC(C)C(NC(=O)[C@H](Cc1ccccc1)NC(=O)OCc1ccccc1)P(=O)(O)OC(Cc1ccccc1)C(=O)O (some centres not stated)	/	-8	-4	/	11	/

Compound activity: PubChem, several laboratories
